Screening data (PubChem BioAssay)
HCV inhibitor = qHTS Assay for Inhibitors of Hepatitis C Virus (HCV); Huh7.5.1 HCVcc-Cre infection, luciferase reporter, 44 h; Potency, µM (doses to about 41.8 µM), hits mostly inhibitors; 3.4% of 340,000 active; AID 651820, 2012
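Antiviral activity was scored by luciferase reporter output from cells infected with HCVcc-Cre (~0.5 moi) in presence of compound, 44 h infection period, cells seeded 1,000/well 4 h prior.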
AmpC inh no detg = qHTS Inhibitors of AmpC Beta-Lactamase (assay without detergent). AmpC nitrocefin hydrolysis, absorbance 480 nm, 0.0001% Triton. Potency, µM (titrated, usually from 57.1 µM), usual class: inhibitors. 0.52% of 330,000 active; further: nearly all actives have a fitted effect of over 20% in size
Target sequence (P00811 whole entry, looked up): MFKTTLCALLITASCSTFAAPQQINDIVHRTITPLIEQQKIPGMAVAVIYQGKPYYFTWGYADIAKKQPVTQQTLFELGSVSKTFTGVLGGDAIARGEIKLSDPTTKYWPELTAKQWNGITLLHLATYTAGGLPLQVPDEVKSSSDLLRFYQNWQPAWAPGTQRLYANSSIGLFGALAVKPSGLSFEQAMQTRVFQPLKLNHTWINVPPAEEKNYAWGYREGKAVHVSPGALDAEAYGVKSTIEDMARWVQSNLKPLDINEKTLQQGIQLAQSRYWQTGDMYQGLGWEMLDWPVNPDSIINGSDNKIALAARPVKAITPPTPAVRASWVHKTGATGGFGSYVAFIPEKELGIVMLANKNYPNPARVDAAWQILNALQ
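20 mM phosphate pH 7.0 + 0.01% (detergent screen) or 0.0001% Triton X-100; 5.3 nM AmpC reagent; cpd preinc 15 min RT; nitrocefin (800 uM stock) to start; A480 q20 s × 4 min; Activity was normalised to no-enzyme and no-compound control wells.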
Pf growth 48h = Primary qHTS for delayed death inhibitors of the malarial parasite plastid, 48 hour incubation; 5.9% of 310,000 active; AID 504832, 2011; P. falciparum luciferase growth in erythrocytes, 48 h; Potency, µM (doses to about 28.7 µM), hits mostly inhibitors
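Cell-based growth assay: transgenic P. falciparum expressing firefly luciferase, cultured in red cells within RPMI 1640 containing 0.5% w/v Albumax, 24 mM bicarbonate and gentamycin. A drop in luciferase activity indicates inhibition.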
AmpC inh detg = qHTS Inhibitors of AmpC Beta-Lactamase (assay with detergent). AID 485294, 2010. AmpC hydrolysis of nitrocefin, absorbance 480 nm, 0.01% Triton. Potency, µM (series often up to 114 µM), hits mostly inhibitors. 0.041% of 370,000 active; further: nearly all actives have a fitted effect of over 25% in size
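20 mM phosphate pH 7.0 + 0.01% (detergent screen) or 0.0001% Triton X-100; 5.3 nM AmpC reagent; cpd preinc 15 min RT; nitrocefin (800 uM stock) to start; A480 q20 s × 4 min; Activity was normalised to no-enzyme and no-compound control wells.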
Pf growth 96h = Primary qHTS for delayed death inhibitors of the malarial parasite plastid, 96 hour incubation; P. falciparum luciferase reporter growth, 96 h; Potency, µM (doses to about 28.7 µM), most hits filed as inhibitors; 6.9% of 320,000 active; AID 504834, 2011
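P. falciparum expressing integrated firefly luciferase, in erythrocytes at 2% hematocrit, 0.05% parasitemia, incubated with compounds 96 h at 37 C, 5% CO2. Growth inhibition read as loss of luminescence; two-generation exposure targets delayed-death apicoplast inhibitors.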
AMA1-RON2 inh = qHTS for Inhibitors of AMA1-RON; Towards Development of Antimalarial Drug Lead: Primary Screen. Potency, µM (highest dose often 58.2 µM), most hits filed as inhibitors. AlphaScreen AMA1-biotinylated RON2 peptide binding. 0.2% of 360,000 active; further: nearly all actives have a fitted effect of over 45% in size
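AMA1 (3D7) with his tag at 25 nM final met compounds first, then biotinylated RON2 peptide at 25 nM; detection used donor plus acceptor beads, 10 µg/mL apiece, read by AlphaScreen after 30 min at room temperature.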
A number is an active result; i = inactive; ? = inconclusive; nt = not tested or not shown; [ ] = remark or other dose. Most compounds without a hit are left out; they make up all but 11% or so of the library. The call rests on the fitted dose curve; in most records, active means well fitted curve in the direction sought with a large enough effect; inconclusive means small, poorly fitted or top-dose-only effect, or another doubt; inactive means no such curve, though single readings can be large; an effect the other way counts as inactive or inconclusive.

SMILES | HCV inhibitor | AmpC inh no detg | Pf growth 48h | AmpC inh detg | Pf growth 96h | AMA1-RON2 inh
O=C(c1ccco1)N1CCN(C(=O)c2cc3sccc3n2Cc2ccccc2)CC1 | i | i | 12µM | i | i | i
CCOC(=O)c1[nH]c(Cc2[nH]c(C(=O)OCC)c(C)c2CCC(=O)OC)c(CCC(=O)OC)c1C | ? | i | 1.7µM | ? | i | ?
Cn1c(=O)c(-[n+]2ccccc2)c([O-])c2ccccc21 | ? | i | nt | i | i | i
Cc1ccc(/C=N/NC(=O)c2cccc(NC(=O)c3ccccc3Cl)c2)o1 | i | ? | i | i | 1.2µM | i
CCc1nc(NCCC(C)C)c(C#N)c2c1CCCC2 | i | i | nt | i | i | i
O=C(c1cccs1)N1CCC(c2nc3c(nnn3Cc3ccccc3Cl)c(=O)[nH]2)CC1 | i | i | 10µM | i | i | i
CCOc1ccc(-c2nnc(SCC(=O)NCCc3ccccc3)nc2-c2ccc(OCC)cc2)cc1 | nt | nt | nt | i | nt | nt
CCC(Oc1ccccc1)C(=O)Nc1nnc(S(=O)(=O)N(CC)CC)s1 (centres undefined) | nt | nt | nt | i | nt | nt
COc1cccc(CN(C)C(=O)c2[nH]c(C)c(C(C)=O)c2C)c1OC | 11.2µM | i | 11.7µM | i | 7.38µM | i
O=C(CN1CCN(c2ccccc2)CC1)Nc1ccc2c(c1)OCCO2 | i | i | i | ? | i | i
Fc1cccc(CN(C2=NCCN2)c2c(Cl)cccc2Cl)c1 | ? | i | 12µM | i | i | i
CC(C)CN(CCCNC(=O)CN1N=C(c2ccccc2)CCC1=O)CC(C)C | nt | nt | nt | i | nt | nt
Nc1c(N(CCC2=CCCCC2)C(=O)c2ccc([N+](=O)[O-])o2)c(=O)[nH]c(=O)n1Cc1ccccc1 | ? | i | 10µM | ? | ? | i
COc1cccc(NC(=O)CSc2nc(=O)n(Cc3ccccn3)c3c2CCC3)c1 | nt | nt | nt | i | nt | nt
CSc1ccccc1OCc1cc(C(=O)N2CCC(Oc3cccnc3)CC2)no1 | nt | i | 13µM | i | ? | nt
O=C(COc1ccccc1[N+](=O)[O-])Nc1ccc2oc(=O)ccc2c1 | i | i | i | i | i | i
CCOC(CNC(=O)c1cccn2c(=O)c3c(C)c(C)sc3nc12)OCC | i | i | 6.6µM | i | 13µM | i
NS(=O)(=O)c1ccc(CCNC(=O)c2ccc3nc4ccc(Cl)cc4c(=O)n3c2)cc1 | ? | i[11.4 µM] | 12µM | ? | i | i
CCCCCCn1nc(C(=O)OCC(=O)c2c(N)n(C)c(=O)n(C)c2=O)c2ccccc2c1=O | ? | i | 11.7µM | i | 13.1µM | i
COc1ccc(OC)c(C2=Nn3c(nnc3-c3cc(OC)c(OC)c(OC)c3)SC2)c1 | nt | i | 6.6µM | i | i | i
COc1ccccc1CNC(=O)c1oc2c(c1C)-c1nn(Cc3ccc(Cl)cc3)cc1CC2 | nt | nt | nt | i | nt | nt
COc1ccc([C@@H]2CC=C(C(=O)O)[C@H](c3ccccc3)N2S(=O)(=O)c2ccc(C)cc2)cc1OC | i | i | ? | i | ? | i
CC(=O)Nc1cccc(NC(=O)CSc2nccn2C2CCCC2)c1 | nt | nt | nt | i | nt | nt
COc1ccc(C(c2nnnn2Cc2ccccc2)N2CCN(C(=O)c3ccco3)CC2)cc1 (centres undefined) | i | i | ? | ? | nt | i
O=C(Cn1cccn1)N1CCCC(N2CCN(c3ccccc3F)CC2)C1 (centres undefined) | i | i | i | ? | 3.7µM | i
SMILES | HCV inhibitor | AmpC inh no detg | Pf growth 48h | AmpC inh detg | Pf growth 96h | AMA1-RON2 inh
CC1CCc2cc(F)cc3c(O)c(C(=O)NCc4ccco4)c(=O)n1c23 (centres undefined) | i | i | i | i | i | i
O=C(CSc1nnc(SCc2ccccc2)s1)N/N=C/C=C/c1ccco1 | i | 11.2µM | i | ? | i | i
O=C(Nc1ccccc1Oc1ccccc1)c1cc([N+](=O)[O-])ccc1Cl | ? | i | ? | ? | i | i
COc1ccc(OCc2cc(C(=O)NC3CCc4ccccc43)no2)c(Cl)c1 (centres undefined) | i | i | i | i | 10µM | i
Fc1cccc(Cl)c1CNCc1cccnc1 | i | i | i | i | 11.7µM | i
N=C1c2ccccc2CN1c1cccc([N+](=O)[O-])c1 | i | i | i | i | i | i
Cc1ccc(C)c(NC(=O)Cn2c(=O)n(CCCS(=O)(=O)C3CCCCC3)c(=O)c3ccccc32)c1 | nt | nt | nt | i | nt | nt
CC(C)(C)C1CCc2c(sc(NC(=O)c3ccc(Cl)cc3)c2C(=O)NCc2ccco2)C1 (centres undefined) | nt | nt | nt | i | nt | nt
O=C(Nc1cc(C(F)(F)F)ccc1Cl)c1cnn(-c2ccccc2)c1-n1cccc1 | nt | nt | nt | i | nt | nt
NC(=O)c1ccsc1NC(=O)c1ccc(S(=O)(=O)N2CCCc3ccccc32)cc1 | 11.2µM | i | ? | ? | 10.4µM | i
CCCOC(=O)CSc1nc(N)c(C#N)c(-c2ccco2)c1C#N | i | nt | nt | nt | nt | i
CC1Cc2ccccc2N1CC(=O)Nc1ccc(N2CCOCC2)cc1 (centres undefined) | i | i | i | i | i | i
Cc1ccc(S(=O)(=O)n2ccc(-c3ccc(OCc4c(F)cccc4Cl)cc3)n2)cc1 | ? | i | 9.3µM | ? | i | i
O=C(NCCc1ccccn1)c1n[nH]c(=O)c2ccccc12 | i | i | i | i | 13.1µM | i
O=C(CCN1C(=O)/C(=C\c2ccccc2F)SC1=S)N1CCOCC1 | nt | nt | nt | nt | nt | i
O=C1[C@@H]2Cc3c([nH]c4ccccc34)[C@@H](c3ccccc3)N2C(=O)[C@@H]2Cc3c([nH]c4ccccc34)[C@@H](c3ccccc3)N12 | i[8.37 µM] | i | ? | ? | 2.6µM | nt
O=c1cc(N2CCN(c3ccc(F)cc3)CC2)[nH]c(=O)n1Cc1ccc(F)cc1 | i | 25µM | i | i | i | i
CCN1CCN(c2nc3c(C)cccn3c(=O)c2/C=C(\C#N)S(=O)(=O)c2ccc(C)cc2)CC1 | i | i | i | i | 4.15µM | i
Cc1c(Cl)c([N+](=O)[O-])nn1CCCC(=O)Nc1ccc(Cl)cc1Cl | i | i | i | i | 11.7µM | i
CCCCN(C(=O)C1CCCC1)c1c(N)n(Cc2ccccc2)c(=O)[nH]c1=O | i | i | nt | nt | nt | i
CCOC(=O)C1=C(CS(=O)(=O)c2ccc(OC)c(Cl)c2)NC(=O)NC1c1cccc(OC)c1 (centres undefined) | nt | nt | nt | i | nt | nt
O=C(CSc1nnc(SCc2cccc3ccccc23)s1)N/N=C/C=C/c1ccccc1[N+](=O)[O-] | i | 14.1µM | i | i | i | i[2.32 µM]
Cc1ccccc1C(N)c1ccncc1 (centres undefined) | i | i | i | ? | 5.86µM | i
COc1ccc(Oc2c(-c3ccc(O)cc3O)n[nH]c2C)cc1 | i | i | i | i | i | i
